# DT40 TDP1 CPT: growth inhibition of DT40 Tdp1-/-;hTDP1 cells with camptothecin (screen for TDP1 inhibitors). 420,000 compounds, 12% hits. Potency, µM (doses to about 46.2 µM), for inactives: at the highest dose activity change, negative = growth inhibition, most hits filed as inhibitors. chicken DT40 Tdp1-/-;hTDP1 cells + 20 nM CPT, ATP luminescence, 48 h; note: nearly all actives have a fitted effect of over 55% in size
#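 Chicken DT40 Tdp1-/- cells complemented with human TDP1, 400 cells/well, exposed to compounds plus 20 nM camptothecin for at least 48 h at 37 C; viability read as ATP content by CellTiter-Glo luminescence.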
# Gal4-VP16 FLuc: Gal4-VP16 reporter inhibition counter-screen | Drosophila S2 Gal4-VP16 UAS-luciferase, luminescence, 20 h | Potency, µM (highest dose often 53.6 µM), inactives show top-dose activity, negative = inhibition, most hits filed as inhibitors | 310,000 compounds, 3.5% hits | AID 2546;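 note: Gal4-VP16 expression switched on by copper sulfate through the metallothionein promoter; nearly all actives have a fitted effect of over 50% in size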
# RORgamma inh: ROR gamma (mouse) transcription inhibition; Drosophila S2 Gal4-RORgamma UAS-luciferase reporter, 20 h; Potency, µM (doses to about 53.6 µM), for inactives: top-dose activity change, negative = inhibition, usual class: inhibitors; 310,000 compounds, 5.4% hits; AID 2551; note: nearly all actives have a fitted effect of over 60% in size
#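 Compounds are pin-transferred onto Drosophila Schneider cells expressing a copper-inducible Gal4–ROR gamma transactivation domain fusion. After 1 hr, copper sulfate is added to 700 uM final; luciferase is read 20 hr later.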
# TDP1 inh: blocks human tyrosyl-DNA phosphodiesterase 1; Potency, µM (highest dose often 130 µM), for inactives: at the top dose activity change, negative = inhibition, actives largely listed as inhibitors; Q9NUW8; 350,000 compounds, 0.28% hits; AID 485290; recombinant TDP1, AlphaScreen DNA substrate cleavage; note: nearly all actives have a fitted effect of over 40% in size
# Target sequence (Q9NUW8 whole entry, looked up): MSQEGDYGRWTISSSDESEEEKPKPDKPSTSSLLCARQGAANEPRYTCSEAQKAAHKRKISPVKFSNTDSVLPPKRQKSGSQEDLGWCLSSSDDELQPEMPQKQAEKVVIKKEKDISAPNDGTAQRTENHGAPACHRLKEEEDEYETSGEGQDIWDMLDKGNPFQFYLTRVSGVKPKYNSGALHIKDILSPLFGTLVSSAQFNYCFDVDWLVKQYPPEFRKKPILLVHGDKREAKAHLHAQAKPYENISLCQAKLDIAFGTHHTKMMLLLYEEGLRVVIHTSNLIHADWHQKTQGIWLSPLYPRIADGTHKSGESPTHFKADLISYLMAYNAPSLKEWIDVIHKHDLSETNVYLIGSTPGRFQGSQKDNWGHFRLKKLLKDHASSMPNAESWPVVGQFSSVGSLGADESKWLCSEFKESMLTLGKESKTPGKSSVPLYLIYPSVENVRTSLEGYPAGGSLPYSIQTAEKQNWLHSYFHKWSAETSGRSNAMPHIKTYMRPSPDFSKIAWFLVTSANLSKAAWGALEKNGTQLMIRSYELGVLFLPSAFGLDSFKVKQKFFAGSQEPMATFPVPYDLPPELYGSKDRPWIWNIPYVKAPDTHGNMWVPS
#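 Tdp1 1 nM final; 15 min RT w/ cpd; substrate 15 nM, 5 min; beads 10 ug/ml, 10 min; AlphaScreen read. Neg ctrl: no enzyme.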
# DT40 TDP1 no CPT: qHTS for Inhibitors of human tyrosyl-DNA phosphodiesterase 1 (TDP1): qHTS in cells in absence of CPT | DT40 Tdp1-/- hTDP1 cells, no CPT, ATP luminescence, 48 h | Potency, µM (series often up to 46.2 µM), for the others: top-dose activity change, negative = growth inhibition, hits mostly inhibitors | 420,000 compounds, 15% hits | AID 686978, 2013; note: nearly all actives have a fitted effect of over 55% in size
#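 Growth kinetics read by CellTiter-Glo luminescence after ≥48 hr at 37 °C. Cells: DT40 Tdp1-/- stably carrying human TDP1, 400 per well, compound exposure in the absence of CPT (DMSO vehicle).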
# * = called active by the depositor; u = inconclusive; x = not tested or not shown; [ ] = another dose, or the depositor's remark. The list is not random: actives were taken first. Their share in the collection is about 19%. Calls come from the whole dose curve; as a rule, active = well fitted curve in the direction sought with a large enough effect; inconclusive = small, poorly fitted or top-dose-only effect, or another doubt; inactive = no such curve, though single readings can be large; an effect the other way counts as inactive or inconclusive. % is set by controls: 0 for no effect and ±100 for the full control effect; potency is the fitted concentration of half-maximal effect.
SMILES,DT40 TDP1 CPT,Gal4-VP16 FLuc,RORgamma inh,TDP1 inh,DT40 TDP1 no CPT
Cc1c(Cc2ccc3c(c2)OCO3)sc(NC(=O)C(C)(C)C)c1C#N,18.4µM*,u,u,-3.3%,8.2µM*
CCCCSc1cnn(-c2ccccc2)c(=O)c1SCCCC,u,14.1µM*,u,-10.9%,u
O=C(O)/C(=C\c1ccc(-c2ccccc2[N+](=O)[O-])o1)c1ccccc1,-14.7%,-5.7%,-25.5%,x,-8.8%
OC(CNCc1ccco1)Cn1c2ccccc2c2ccccc21 (configuration not stated),u,3.9%,10.8%,1.1%,u
CC(C)CCNC(=O)c1ccc(Cn2c(=S)[nH]c3ccccc3c2=O)cc1,-8.6%,u,u,x,-23.5%
CCOC(=O)C1(CCOc2ccccc2)CCN(Cc2cccn2-c2cccnc2)CC1,u,0.7%,0.4%,7.3%,u
COc1cc(-c2noc(-c3ccc(NC4CCCCC4)c([N+](=O)[O-])c3)n2)cc(OC)c1OC,-28.8%,x,x,11.4%,-25.6%
CCc1nnc(NC(=O)CN2C(=O)NC3(CCCC3)C2=O)s1,-15.3%,x,x,-0.3%,-0.2%
COc1cccc(C(C)(O)c2nc(-c3cnc4ccccc4c3)cs2)c1 (configuration not stated),16.4µM*,x,x,x,18.4µM*
CCOc1ccc(CN(C)CC(=O)Nc2cc(OC)c([N+](=O)[O-])cc2C)cc1,u,4.1%,u,2.6%,u
Cc1[nH]c(/C=C2/C(=O)Nc3ccc(S(=O)(=O)Cc4c(Cl)cccc4Cl)cc32)c(C)c1C(=O)N1CCCC1CN1CCCC1 (configuration not stated),x,u,u,28.5%,x
CC1(CC(=O)Nc2ccccc2)NC(=S)N(c2ccccc2)N1 (configuration not stated),7.0%,0.7%,7.94µM*,8.2%,-2.9%
CN1C(=CC=C2C=C(I)C(=O)C(I)=C2)C(C)(C)c2ccccc21,18.4µM*,-23.9%,u,9.6%,16.4µM*
O=C(COc1ccc(Cl)cc1Cl)NC(=S)Nc1ccccc1C(=O)O,x,-9.8%,17.8%,3.6%,x
O=C(O)C1CCCN(C(=O)NCc2ccccc2)C1 (configuration not stated),-10.6%,-2.4%,-11.1%,3.8%,-6.3%
CCOC(=O)C1(CCOc2ccccc2)CCN(Cc2ccc(CO)o2)CC1,8.2µM*,-1.9%,-3.0%,-6.0%,2.31µM*
CCn1c(=NC(=O)c2ccc(S(=O)(=O)N3CCCCC3)cc2)sc2cccc(OC)c21,2.59µM*,x,x,-0.6%,1.46µM*
c1ccc2oc(SCc3cn4ccccc4n3)nc2c1,-9.7%,15.8µM*,8.91µM*,11.4%,-16.1%
Cc1cccc(N2CCN(c3nc4ccccc4c4nnc(C)n34)CC2)c1C,13µM*,x,x,-5.0%,11.6µM*
COC(=O)N1CCC2(CC1)CCN(C(c1ccccc1)c1ccccc1)CC2,-6.2%,0.6%,20.5%,x,u
CNc1ncnc2ccc(-c3ccccc3CN(C)C)cc12,u,-1.6%,13.8%,x,u
Cc1ccc(Nc2c(-c3ccccn3)nc3ccc(C)cn23)cc1,3.26µM*,u,12.6µM*,11.6%,7.31µM*
O=C(c1ccc(Cl)cc1)C1CCN(C(=O)c2ccc(F)cc2)CC1,20.6µM*,u,38.7%,x,10.3µM*
Cc1ccc2nc3n(c(=O)c2c1)-c1ccc(Cl)cc1C(=O)NC3Cc1ccccc1 (configuration not stated),x,x,x,0.1%,x
O=C(NCC(c1cccnc1)N1CCc2ccccc2C1)C(=O)Nc1ccccc1 (configuration not stated),20.6µM*,x,x,7.8%,u
SMILES,DT40 TDP1 CPT,Gal4-VP16 FLuc,RORgamma inh,TDP1 inh,DT40 TDP1 no CPT
CCN(CC)c1ccc(C=C2C(=O)OC3(CCCCC3)OC2=O)cc1,-16.1%,1.9%,-24.9%,4.8%,-1.1%
CCCCCC(=O)N1C[C@@H](n2cc(COC(=O)c3ccccc3)nn2)[C@H](O)C[C@@H]1c1ccc(C)cc1,-20.8%,x,x,x,-16.5%
CC(=O)C(C(C)=O)c1c(Cl)c(O)c(O)c2c(C(=O)c3ccccc3)coc12,4.61µM*,u,15.8µM*,5.1%,3.66µM*
CCN(CC)CC(=O)N1c2ccccc2Sc2ccccc21,u,-11.0%,7.2%,x,-20.0%
COc1cccc(C(C)(O)c2nc(-c3ccc4c(c3)OCO4)cs2)c1 (configuration not stated),14.6µM*,x,x,x,20.6µM*
Cc1cc(N/N=C/c2ccc(O)cc2)nc(NS(=O)(=O)c2ccccc2)n1,9.7%,u,-9.2%,15.8µM*,u
CCC(C)NC(=O)Cn1cnc2sc(C)c(S(=O)(=O)N3CCN(c4ncccn4)CC3)c2c1=O (configuration not stated),8.0%,-6.1%,1.9%,-4.8%,1.5%
CC(C)(C)c1cccc(C2(O)C(=O)c3ccccc3C2=O)c1O,u,12.6µM*,-27.5%,0.0%,9.2µM*
Cc1ccnc(NCc2cc(Cl)cc(Cl)c2O)c1,-5.6%,x,x,x,-16.8%
Cc1ccccc1-c1nc2cc(NC(=O)C3CC3)ccc2o1,-16.1%,-1.1%,-19.3%,2.8%,u
Cc1cccc(C)c1NC(=O)CSCC(=O)c1ccc(O)c(O)c1,u,5.1%,-22.3%,4.9%,u
O=C(CCCn1c(=O)c2cccn2c2ccc(F)cc21)NCc1ccc(Cl)cc1,u,x,x,-2.6%,20.6µM*
O=C(NCC1CCCN1S(=O)(=O)c1cccs1)C(=O)Nc1ccc(F)cc1 (configuration not stated),-49.6%,x,x,x,u
OC(CN1CCNCC1)Cn1ccc2ccccc21 (configuration not stated),x,-9.1%,-9.4%,x,x
COc1cc(Nc2ccccn2)cc(C(=O)Nc2cccc(C(F)(F)F)c2)c1,16.4µM*,10.7%,28.3%,2.4%,u
Cc1ccc(NC(=S)NNC(=S)NNc2ccccc2)cc1C,-5.7%,x,x,x,23.1µM*
c1ccc(N2CCCCC2)c(Nc2nc3ccccc3n3cnnc23)c1,u,-2.5%,-13.1%,x,20.6µM*
Cc1ccc(F)cc1NC(=O)Cn1c(C)cc(C)c(C#N)c1=O,20.6µM*,x,x,6.2%,2.1%
O=C(NNS(=O)(=O)c1ccc(F)cc1F)C1Cc2c(ccc3ccccc23)O1 (configuration not stated),18.4µM*,u,u,7.9%,18.4µM*
COCCN(CCOC)Cc1cc(=O)oc2ccc3ccccc3c12,u,x,x,x,18.4µM*
COc1ccc(OC)c(/C=C/c2ccccc2)c1,-25.1%,x,x,x,-0.7%
CCOC(=O)[C@]12CCCC=C1N(Cc1ccc(Cl)cc1Cl)C(=O)[C@H](CC(=O)NCCC(C)C)C2,u,x,x,x,20.6µM*
Cc1cc(C)nc(SCc2cn3c(C)cccc3n2)n1,-2.7%,0.9%,u,8.4%,-5.0%
COc1ccc(-c2csc(C(C)(O)c3cccc(F)c3)n2)cc1OC (configuration not stated),23.1µM*,x,x,x,14.6µM*
